KB-V1 cytotox: kills drug-selected multidrug resistant KB-V1 cells | KB-V1 MDR cells viability, CellTiter-Glo, 72 h | actives 3.4% (n = 400,000) | AID 1347076 | Potency, µM (series often up to 46.1 µM), hits mostly cytotoxic; also: % is scaled to controls: 0 for no effect and ±100 for the full control effect; nearly all actives have a fitted effect of over 60% in size
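Luminescent ATP read-out (CellTiter-Glo, 10 min) measures survival of drug-selected KB-V1 MDR cells after 72 h, 37 degrees C compound exposure. Medium: phenol-red-free DMEM, 10% FBS. Values from fitted concentration-response curves.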
KB-3-1 tox: KB-3-1 parental cell cytotoxicity. KB-3-1 viability, CellTiter-Glo ATP luminescence, 72 h. Potency, µM (top dose mostly 46.1 µM), usual class: cytotoxic. actives 1.4% (n = 400,000). AID 1347075; also: % is scaled to controls: 0 for no effect and ±100 for the full control effect; nearly all actives have a fitted effect of over 60% in size
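Parental KB-3-1 viability, qHTS format: 72 h compound exposure, 37 °C; CellTiter-Glo; media-only wells and DMSO plates as controls; concentration-effect fits on corrected data.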
HT1080 IDH1KD tx: toxicity to HT-1080 IDH1 knockdown cells (counter line). HT-1080 IDH1 knockdown viability, ATP luminescence, 48 h. Potency, µM (highest dose often 46.1 µM), for inactives: at the top dose activity, negative = toxicity, actives largely listed as cytotoxic. actives 2% (n = 360,000). AID 686971;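 also: 0% = DMSO wells and -100% = cell-free medium wells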
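% activity derives from luminescence (CellTiter-Glo), normalised to DMSO and no-cell wells. HT-1080-IDH1KD cells, 750/well, had 48 h compound exposure at 37 °C.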
HT1080NT lethal: kills 2HG-producing HT-1080-NT fibrosarcoma cells | HT-1080-NT fibrosarcoma viability, CellTiter-Glo ATP luminescence, 48 h | Potency, µM (titrated, usually from 46.1 µM), without a hit: at the top dose activity, negative = less viability, usual class: cytotoxic | actives 1.6% (n = 360,000);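 also: NT is the 2HG producing partner of a matched IDH1 knockdown line; 0% = DMSO-treated cells and -100% = media-only wells without cells; nearly all actives have a fitted effect of over 55% in size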
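HT-1080-NT; 750 cells/well; 5% FBS RPMI; 48 h compound, 37 degrees C; CellTiter-Glo luminescence; curve fitting and curve-class assignment.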
MCF10A rereplic: DNA re-replication induction in MCF 10a cells; MCF 10A DNA re-replication, Hoechst nuclear intensity, 48 h; Potency, µM (series often up to 46.1 µM), for the others: top-dose activity, positive = re-replication, hits mostly activators; actives 2.9% (n = 350,000); also: % of control where 0% means no effect; nearly all actives have a fitted effect of over 50% in size
SW480 rerep: induces DNA re-replication in SW480 colon adenocarcinoma cells; SW480 DNA re-replication, Hoechst DNA content imaging, 48 h; Potency, µM (series often up to 46.1 µM), inactives show at the top dose re-replication activation, hits mostly activators; actives 1.8% (n = 340,000); AID 624297; also: % of control where 0% means no effect; nearly all actives have a fitted effect of over 55% in size
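Treated cells incubate 48 hr (37 C, 5% CO2), are stained 40 min with Hoechst, and nuclear fluorescence is enumerated; a rise in nuclei with high DNA signal marks re-replication.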
The depositor's hits bear a star; i = inactive; ? = inconclusive; . = not tested or not shown; [ ] = another dose, or the depositor's remark. Rows were chosen to be rich in hits. Some 7.9% of all compounds tested hit in one or more screens of this group. Calls follow the shape of the dose curve; as a rule, active = well fitted curve in the direction sought with a large enough effect; inconclusive = small, poorly fitted or top-dose-only effect, or another doubt; inactive = no such curve, though single readings can be large; an effect the other way counts as inactive or inconclusive. Potency is read from the fitted curve at half-maximal effect.

SMILES	KB-V1 cytotox	KB-3-1 tox	HT1080 IDH1KD tx	HT1080NT lethal	MCF10A rereplic	SW480 rerep
Cc1cc(C)nc(Nc2nc(C(N)CCc3ccccc3)cs2)n1 (centres undefined)	?	i	?	?	.	.
CCN1CCN(C(=O)c2cc(-c3ccc(Cl)s3)nc3ccccc23)CC1	i	i	?	?	?	3%
CC(=O)c1ccccc1NC(=O)CSCc1nc2sc(C)c(C)c2c(=O)[nH]1	?	i	-2%	-6%	3%	-5%
Nc1nc(N)c2c(OCC3CCN(Cc4ccccc4F)CC3)cccc2n1	?	i	.	.	.	.
COc1ccc(-c2nc(-c3ccc(NC(=O)c4ccc(Br)o4)cc3)no2)cc1OC	i	i	?	?	2.6µM*	15%
N#CC1=C(N)Oc2cc3ccccc3cc2C1c1cccnc1 (centres undefined)	?	5.8µM*	5.8µM*	6.5µM*	7.1µM*	18µM*
N/C(=N\OC(=O)c1ccccc1)C(C(=O)NOC(=O)c1ccccc1)C1CCCCC1 (centres undefined)	?	23µM*	?	?	?	?
C=C1CC(Cn2cc(Br)c(=O)[nH]c2=O)(c2ccc(-c3ccccc3)cc2)OC1=O (centres undefined)	i	?	1.6µM*	2.3µM*	?	?
Cc1ccc(C)c(N2CCN(C(=O)C3CCN(c4nc5ccc(C)cc5[nH]4)CC3)CC2)c1	i	i	.	.	.	.
CCN(CC)c1ccc(/C=N/NC(=S)NCc2ccc(OC)cc2)cc1	i	i	-18%	-8%	10µM*	?
O=C(Cc1c(F)c(F)c(F)c(F)c1F)Nc1nc(-c2ccccc2)cs1	?	?	16µM*	?	18µM*	-10%
CC(=O)c1sc2nc(-c3ccc(C)cc3)c3c(c2c1N)CCCC3	18µM*	i	-22%	-5%	2.3µM*	2.9µM*
COCCCN=C1NN=C(c2cc(C)n(-c3ccccc3F)c2C)CS1	i	7.3µM*	?	?	?	?
Cc1cccc(N=Nc2ccc(O)c3ncccc23)c1	i	?	7.3µM*	?	?	-64%
CCc1ccc(NC(=O)CSc2ccc3nnc(CCNS(=O)(=O)c4ccc(OC)cc4)n3n2)cc1	i	i	.	.	.	.
CCN(CC)C(=O)CSc1nc2c(c(=O)n(C)c(=O)n2C)n1Cc1ccccc1	i	i	.	.	.	.
COc1cc(CNCCc2ccc(S(N)(=O)=O)cc2)ccc1OCC(=O)NC1CCCCC1	?	?	5%	7%	?	-1%
COc1ccccc1CN1C(=O)C(Cc2ccccc2)ON=C1c1ncccc1C (centres undefined)	?	i	-4%	-20%	.	.
O=C(c1ccc(S(=O)(=O)c2ccccc2Cl)c([N+](=O)[O-])c1)N1CCN(Cc2ccccc2)CC1	2.3µM*	?	?	-2%	?	21µM*
Cc1cccc(N(C(=O)CNC(=O)c2ccco2)C(C(=O)NC2CCCCC2)c2cccnc2)c1 (centres undefined)	i	i	-1%	0%	-4%	-7%
CCCCn1cc(S(=O)(=O)c2ccc(C)cc2)c(=O)c2cc(F)c(N3CCCCC3)cc21	i	i	.	.	.	.
CC[N+](C)(C)c1ccc(/C=C/c2ccc3ccccc3n2)cc1	i	2.9µM*	.	.	.	.
CCN1CCN(c2ccc(S(=O)(=O)N3CCCCC3)cc2NC(=O)CCNC(C)=O)CC1	i	i	8%	3%	0%	-6%
COc1ccc(-c2csc(NC(=O)c3cc(C)on3)c2C#N)cc1OC	16µM*	i	?	?	?	3%
CCOC(=O)c1ccc(NC(=O)c2cc3cc(C)ccc3n2C)cc1	i	i	.	.	.	.
SMILES	KB-V1 cytotox	KB-3-1 tox	HT1080 IDH1KD tx	HT1080NT lethal	MCF10A rereplic	SW480 rerep
COc1ccccc1CNC(=S)Nc1ccc(F)cc1	i	i	6%	7%	3%	-1%
CCn1c2ccccc2c2cc(NC(=O)CSc3nnc(-c4ccccc4)o3)ccc21	?	i	21µM*	?	?	0.65µM*
O=C(N/N=C/C=C\c1ccccc1[N+](=O)[O-])c1ccco1	i	i	7%	-3%	?	26µM*
CCN(CC)S(=O)(=O)c1cccc(C(=O)N/N=C(\C)c2ccc(O)cc2O)c1	?	i	1.5µM*	?	3.7µM*	1.8µM*
Cc1nc2ccccc2n1CC(=O)NC1CCCCCC1	15µM*	?	?	?	0%	-12%
COc1ccc(-c2noc(-c3ccc4c(c3)OCO4)n2)cc1	i	i	21%	29%	-2%	-4%
COc1ccc(C(c2nnnn2C2CCCC2)N2CCc3ccccc3C2)cc1OC (centres undefined)	?	i	-6%[9.24 µM]	6%	10%	3%
O=C(NC(c1ccc(-c2ccccc2)cc1)c1cnccn1)C1CCN(Cc2ccc(Oc3ccccc3)cc2)CC1 (centres undefined)	i	?	?	13µM*	.	.
O=C(CCS(=O)(=O)c1ccccc1)OCc1ccc([N+](=O)[O-])cc1	i	i	6%	14%	0%	1%
Cc1ccc(Sc2cc(NCCCO)c([N+](=O)[O-])c3nonc23)cc1	i	i	5%	5%	-1%	0%
CC1(C)CC(=O)C=C(NC2=CC3OC(c4ccccc4)OCC3OC2=O)C1 (centres undefined)	i	i	21µM*	?	?	?
Cc1ccc(S(=O)(=O)N2CCN(C(=O)CSC3CCCC3)CC2)c(C)c1	4.1µM*	i	-2%	0%	16%	5%
CC(=O)c1ccc(NC(=O)CN2C(=O)CCc3ccccc32)cc1	i	i	.	.	.	.
O=C(N/N=C/c1ccc(Cl)cc1Cl)c1n[nH]c2c1CCCC2	?	5.2µM*	6.5µM*	8.2µM*	?	?
COc1ccc(N2CCN(C(=O)CCCOc3cc(=O)n(C)c4ccccc34)CC2)cc1	8.2µM*	i	4%	-4%	16%	0%
O=C(O)CN1C(=O)/C(=C/C=C/c2ccccc2)SC1=S	i	i	-3%	6%	7%	-15%
Cc1ccc(C2NC(c3ccc4c(c3)OCO4)=CC(c3cc(Br)ccc3O)N2)cc1 (centres undefined)	i	i	.	.	.	.
CCSc1nnc2c(n1)OC(c1ccc(OC)cc1OC)N(C(C)=O)c1ccccc1-2 (centres undefined)	?	i	.	.	.	.
CCOc1ccc(CCNC(=O)C2CCN(S(=O)(=O)N3CCC(C)CC3)CC2)cc1OCC	2.6µM*	i	0%	0%	5%	10%
CCc1ccccc1NC(=O)c1cc(S(=O)(=O)N(CC)c2ccccc2)ccc1F	i	i	.	.	.	.
CCOC(=O)c1c(C)oc2nc(C)nc(NCC3CCN(Cc4ccc(F)cc4)CC3)c12	i	i	.	.	.	.
Cc1cc(N)n2nc(C)c(-c3ccc(Cl)cc3)c2n1	?	i	?	?	23%	13%
Cc1ccc(/C(N)=N/OC(=O)C23CC4CC(CC(C4)C2)C3)cc1	?	?	6%	16%	18µM*	1%

High-throughput results from PubChem BioAssay.
